# This is a sample that favours compounds with a hit; in the whole collection about 10% have one here.
# Insulin prom inh = inhibitors of insulin promoter-driven GFP, primary screen, imaging, TRM-6 cells (human fetal islet line), eGFP reporter, cell count; AID 1273, 2008; inhibition, % at 2 µM; actives 0.9% (n = 130,000); reporter expression induced with tamoxifen;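 active means inhibition above the mean plus 3 SD, with well images judged a real hit on visual review, cut at about 60% in these data, passing the limit was not always enough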
# HCT116 bCat-KO = primary screen for growth suppressors in beta-catenin knockout HCT116 cells (colon tumor, human); HCT116 beta-catenin knockout viability, CellTiter-Glo, 60 h; stronger effect = lower value; viability, % at 10 µM; actives 1.5% (n = 140,000); AID 818, 2007;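 active means viability at or under a set limit, the compound median less 4 SD, cut at about 6% in these data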;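 further: 0% = Hyamine 1622 control at 20 µM and 100% = untreated cell control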
# PTEN del growth = growth suppression of PTEN-null HCT116, primary screen, cell-based, CellTiter-Glo | actives 1.2% (n = 140,000) | HCT116 PTEN-null viability, 60 h; stronger effect = lower value | AID 827, 2007 | viability, % at 10 µM;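 active means viability at or below a set limit, 4 SD under the median of all tested compounds, cut at about 3.7% in these data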;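 further: PTEN knockout HCT116 line with beta catenin targeted HCT116 as companion control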
# Lmaj promast = Leishmania major promastigote growth inhibition, primary screen | inhibition, % at 10 µM | Leishmania major promastigotes, resazurin fluorescence viability | actives 9% (n = 200,000); in the data active means inhibition above about 50%;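 further: promastigotes grown with compound for 44 hours at 28 °C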
# p97 inhibitor = inhibitors of human p97 ATPase, primary screen, biochemical; recombinant p97 ATPase, Kinase-Glo ATP luminescence, 3 h; actives 0.42% (n = 220,000); inhibition, % at 8 µM; in the data active means inhibition above about 15%;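 further: 0% = DMSO vehicle and 100% = wells lacking enzyme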
# ROMK mod = ROMK potassium channel modulators, primary screen, cell-based, thallium flux, MLSMR library; Tet-inducible ROMK, thallium flux fluorescence; actives lie on both sides; B-score at 10 µM; actives 2% (n = 130,000); AID 1918, 2009;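 active means signal ratio slope over the read window, or its plate-corrected B-score, at least 3 SD from the plate mean, either direction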;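 further: B-score of the F/F0 ratio slope over 7 to 12 s after thallium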
# Target sequence (P48048 whole entry, looked up): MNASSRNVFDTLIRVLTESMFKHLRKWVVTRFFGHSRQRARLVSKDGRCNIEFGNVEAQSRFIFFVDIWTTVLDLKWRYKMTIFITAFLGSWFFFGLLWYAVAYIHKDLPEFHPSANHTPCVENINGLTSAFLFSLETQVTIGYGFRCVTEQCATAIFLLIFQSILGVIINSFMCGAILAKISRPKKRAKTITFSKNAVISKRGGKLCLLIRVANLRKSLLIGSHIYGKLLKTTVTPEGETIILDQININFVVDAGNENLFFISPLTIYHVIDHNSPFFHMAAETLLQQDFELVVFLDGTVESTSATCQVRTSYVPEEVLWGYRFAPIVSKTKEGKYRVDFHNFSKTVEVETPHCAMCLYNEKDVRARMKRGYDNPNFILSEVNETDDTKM
# The depositor's hits bear a star; x = no result shown.
SMILES,Insulin prom inh,HCT116 bCat-KO,PTEN del growth,Lmaj promast,p97 inhibitor,ROMK mod
O=C(c1ccc(Cl)cc1)N1C2C=CC(C2)C1(C(F)(F)F)C(F)(F)F (centres undefined),-35.7,89.3,95.6,64.0*,2.0,-0.423
O=C(O)c1sc2ncccc2c1OCc1ccccc1,23.5,x,x,-5.8,-1.2,0.0126
COCC(=O)N(Cc1nc2ccccc2c(=O)[nH]1)Cc1cccs1,33.3,89.1,98.2,4.0,5.0,x
COc1ccc(/C=C/C(=O)c2ccccc2)cc1COc1ccccc1F,43.3,7.4,5.4,62.1*,-1.7,x
CCOC(=O)N1CCN(C(=O)CN(Cc2ccc(Cl)cc2)S(C)(=O)=O)CC1,49.3,91.8,100.4,-1.5,0.9,x
Oc1c(Cl)cc(Cl)c2cccnc12,-9.1,x,x,96.0*,-1.3,0.533
CSC(=S)N/N=C(\C)c1ccccc1,53.3,x,x,100.3*,8.7,10.5*
CCCN1C(=O)/C(=C/c2c(N3CCNC(=O)C3CC(=O)OC)nc3c(C)cccn3c2=O)SC1=S (centres undefined),x,x,x,x,14.6*,x
COc1ccc(N(C(C)=O)S(=O)(=O)c2cc(OC)ccc2OC)cc1,5.9,93.7,96.5,-0.4,-1.0,0.294
COc1ccc(NS(=O)(=O)c2ccc(N3CCOCC3)c(NC(=O)c3ccccc3Cl)c2)cc1,-69.2,76.1,65.4,97.5*,-1.1,0.0628
COc1ccccc1N1CCN(CC(=O)Nc2ccc(CN3CCCCC3)cc2)CC1,21.4,91.2,102.5,64.0*,-2.6,-0.0313
COc1ccccc1N1CCN(C(=O)c2cc3n(n2)C(C(F)(F)F)CC(c2ccco2)N3)CC1 (centres undefined),-39.4,88.2,94.3,40.2,2.1,0.198
Cc1cc(-n2c(C)cc(C(=O)CSc3nc(N)cc(=O)[nH]3)c2C)no1,x,x,x,x,-0.3,x
C=CCOc1c(Br)cc(CNc2ccc(NC(=O)C(C)C)cc2)cc1OCC,x,20.3,17.4,97.3*,1.9,x
COc1cc(CNC23CC4CC(CC(C4)C2)C3)ccc1OCc1ccccc1,-19.1,x,x,78.7*,3.8,-1.4
CCn1ncc(Br)c1C(=O)Nc1cc([N+](=O)[O-])ccc1C,16.7,91.0,91.4,-2.8,-2.7,-0.43
O=C(OC1CCCCC1=O)c1cc(Cl)ccc1[N+](=O)[O-] (centres undefined),x,x,x,7.0,1.6,-0.281
C/C(=N/NC(=O)c1ccco1)c1cccc(NC(=O)c2ccc(C)o2)c1,-48.6,103.2,110.2,66.1*,-2.0,x
Cc1ccc(NC2OC(C(O)CO)C(O)C2O)cc1[N+](=O)[O-] (centres undefined),12.2,111.2,98.0,1.8,5.0,x
Cc1cc2ccccc2n2c(SCC(=O)NCC3CCCO3)nnc12 (centres undefined),38.5,x,x,-3.9,1.8,-0.672
CC(O)CN(C)CC/C=C1/c2ccccc2CSc2ccccc21 (centres undefined),x,48.0,44.3,97.8*,3.3,x
CC(C)(C)c1nn(-c2ccccc2)c2[nH]c(=O)c(CNCc3ccco3)cc12,-26.7,35.7,24.1,11.8,2.5,-0.0262
CCn1ccnc1CN(C)Cc1cn(C)nc1-c1ccccc1F,-14.3,x,x,9.5,1.6,1.74
COc1ccc(C=O)cc1COc1ccccc1F,-11.5,22.8,21.6,61.0*,0.4,1.07
CCC(=O)Nc1ccc(C(=O)n2nc(C)cc2C)cc1,x,105.8,102.0,-5.6,-0.3,x
SMILES,Insulin prom inh,HCT116 bCat-KO,PTEN del growth,Lmaj promast,p97 inhibitor,ROMK mod
Cc1ccc(-n2c(C)cc(C(=O)CN3CCCCC3)c2C)cc1,-26.7,76.7,81.1,86.0*,5.3,-0.879
Clc1cccc(Cl)c1COc1ccccc1CNn1cnnc1,-12.5,x,x,8.1,-1.8,-0.0479
Cc1ccc(N2C(N)=C(C#N)C3(C(=O)N(C)c4ccccc43)C3=C2CC(C)(C)CC3=O)cc1Cl (centres undefined),-18.9,91.7,91.2,-2.4,2.0,0.00329
O=C(CSc1nncn1-c1ccccc1)NC1CCCc2ccccc21 (centres undefined),-28.6,93.0,94.4,-0.9,1.9,0.00348
COc1ccccc1OCCN1C(=O)S/C(=C\c2ccco2)C1=O,x,82.8,89.1,54.7*,0.7,x
O=c1/c(=C/c2ccc([N+](=O)[O-])cc2)sc2n1CCCN=2,2.3,2.1*,14.9,-3.1,0.8,x
O=C(CSc1nnc(-c2ccc(Cl)cc2)n1Cc1ccco1)c1cccs1,x,87.7,77.3,80.1*,3.5,0.975
Cn1cc([N+](=O)[O-])c(C(=O)N/N=C/c2ccc3c(c2)OCO3)n1,77.8*,x,x,10.3,4.3,1.12
O=C(Nc1cccc(S(=O)(=O)N2CCCCC2)c1)c1c2c(nc3ccccc13)CCN(Cc1ccccc1)C2,-18.8,68.2,68.4,90.5*,-0.4,x
C=CCn1c(=S)[nH]c2scc(-c3cccs3)c2c1=O,55.6,x,x,-13.3,3.2,3.55*
COc1ccc(S(=O)(=O)N(CC(=O)N/N=C/c2cccs2)c2cc(C)cc(C)c2)cc1OC,-33.3,90.0,85.7,17.5,2.3,x
COc1ccc(CN2CCC(CO)(Cc3cccc(C(F)(F)F)c3)CC2)cc1Cn1cccn1,x,x,x,81.1*,1.4,-1.36
COc1ccc(CCNC(=O)C2CCCN(Cc3nc(-c4ccccc4C)oc3C)C2)cc1OC (centres undefined),-85.7,13.1,24.5,92.0*,-10.3,-1.91
Cc1ccc(S(=O)(=O)c2c(N)n(-c3ccccc3)c3nc4ccccc4nc23)cc1,x,79.5,71.8,32.1,0.8,x
O=C(N/N=C/c1ccc(-c2cccc(C(F)(F)F)c2)o1)c1ccccc1O,-11.8,10.1,3.1*,97.9*,1.9,-0.812
O=C(O)CC12CC3CC(C1)CC(n1ncc(NCc4ccco4)c(Cl)c1=O)(C3)C2,x,x,x,x,-1.3,x
Cc1cccc(NC(=S)NCCC(c2ccccc2)c2ccccc2)c1,-48.6,85.6,71.1,96.6*,1.7,x
COc1ccc(C(=O)CSc2nnc(-c3cc4ccccc4cc3O)n2Cc2ccco2)cc1,x,30.2,23.8,68.8*,8.1,x
Cc1cc(C(=O)N/N=C/c2ccc3c(c2)OCO3)c2ccccc2n1,x,x,x,x,9.2,x
O=C1/C(=C/c2cccs2)SC(=S)N1c1cccc(O)c1,x,x,x,x,1.1,x
COc1ccc(C)cc1NC(=O)CSc1nnc(-c2ccco2)n1N,-14.3,94.9,97.2,-0.3,3.0,x
S=c1[nH]nc(-c2ccc3ccccc3n2)n1-c1ccccc1Cl,25.0,84.5,93.5,52.2*,4.3,x
COc1ccc(N2CCN(C(CNC(=O)C3CCCCC3)c3cccnc3)CC2)cc1 (centres undefined),-50.0,95.4,89.8,87.3*,4.9,-1.22
